Source: PubChem BioAssay (EPA / NIEHS)
Results filed as inconclusive are left out. Some compounds were tested as several samples or in several runs, with calls that do not always agree. Activity calls are given as the source filed them. The calls were made as follows: active = hit-call score of the fitted dose curve at least 0.9, where 1 is the maximum; inconclusive = response in the unintended direction; inactive = score below 0.9.

Experiment: ACEA_ER_AUC_viability: ACEA Biosciences xCELLigence Real-Time Cell Analysis on Estrogen Receptor Agonism for Viability (AID 2283782);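 also: continuous compound exposure with impedance area under curve over 80 h; hit means loss of impedance signal meaning reduced cell growth or viability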
Experimental: ACEA_ER is a cell-based, single-readout assay that uses T47D, a human breast cell line, with measurements taken at 80 hours after chemical dosing in a 96-well plate, although TO2 (mc0.srcf) used a 384-well plate. Differences in plate size can be ignored given data normalization.ACEA_ER_AUC_viability is one of two assay component(s) measured or calculated from the ACEA_ER assay. It is designed to make measurements of real-time cell-growth kinetics, a form of growth reporter, as detected with electrical impedance signals by Real-Time Cell Electrode Sensor (RT-CES) technology.Data from the assay component ACEA_ER_AUC_viability was analyzed in the positive analysis fitting direction relative to DMSO as the negative control and baseline of activity. Using a type of growth reporter, loss-of-signal activity can be used to understand changes in the viability. Furthermore, this assay endpoint can be referred to as a secondary readout, because this assay has produced multiple assay endpoints where this one serves a viability function. To generalize the intended target to other relatable targets, this assay endpoint is annotated to the cell cycle intended target family, where the subfamily is cytotoxicity.
The xCELLigence system Multi-E-Plate stations were used to measure the time-dependent response to chemicals. Each compound was tested in an eight-point, 1:4 serial dilution series starting at a maximum final concentration of 100 uM. A maximum starting concentration of 0.5% DMSO was present in the 100 uM chemical samples and was diluted along with the test article dilution series. The screen was performed in biological duplicate using two separate, 96-well, E-Plates 96 for each dilution series (n = 2). Positive controls (MG132 and E2) and a negative control (assay media) were tested in quadruplicate on each testing plate. Then, 0.5% and 0.125% DMSO were tested in duplicates in each plate to serve as solvent controls for the 2 highest concentrations of testing compounds: 100 uM and 25 uM. Reference compounds were tested with 8 concentrations with 1:5 serial dilutions. All screening was carried out by ACEA Biosciences, Inc. (San Diego, CA). T-47D cells purchased from ATCC were maintained in RPMI1640 media supplemented with 10% characterized fetal bovine serum (FBS). Before screening, T-47D cells were preconditioned in assay medium: phenol red-free RPMI1640 supplemented with 10% charcoal-stripped FBS. Cells were then detached and seeded in E-Plates 96 in assay medium. After overnight monitoring of growth once every hour, compounds were added to […] cells and remained in the medium until the end of the experiment. Cellular responses were then recorded once every 5 min for the first 5 h, and once every hour for an additional 100 h.
With `Oc1cc(Cl)ccc1Oc1ccc(Cl)cc1Cl` the AC50 was 21.9 µM (active) [middle of 6 runs].
In the case of `C[C@H]1[C@H](c2ccc(Cl)cc2)SC(=O)N1C(=O)NC1CCCCC1`, the AC50 is reported as 79.9 µM (active).
In the case of `O=C(O)COc1ccc(Cl)cc1Cl`, the outcome is reported as “inactive”.
With `COP(=S)(OC)Oc1ccc([N+](=O)[O-])cc1` the outcome was “inactive”.
For `CNC(=O)Oc1ccccc1OC(C)C`, the outcome was “inactive”.
In the case of `CCOCN(C(=O)CCl)c1c(C)cccc1CC`, the AC50 is reported as 79.5 µM (active).
For `CCC(C)(C)C(=O)OC1=C(c2ccc(Cl)cc2Cl)C(=O)OC12CCCCC2`, the AC50 was 12.3 µM (active).
For `CCC(C)(NC(=O)c1cc(Cl)c(C)c(Cl)c1)C(=O)CCl` (stereo not drawn), the AC50 was 9.16 µM (active).
In the case of `CC1(C)C(C=C(Cl)Cl)C1C(=O)OC(C#N)c1ccc(F)c(Oc2ccccc2)c1` (stereo not drawn), the AC50 is reported as 74.3 µM (active).
For `N#Cc1c(Cl)c(Cl)c(Cl)c(C#N)c1Cl`, the AC50 was 1.54 µM (active).
For `CCc1ccc(C(=O)NN(C(=O)c2cc(C)cc(C)c2)C(C)(C)C)cc1`, the outcome was “inactive”.
With `ClC1C(Cl)C(Cl)C(Cl)C(Cl)C1Cl` (stereo not drawn) the outcome was “inactive” and the AC50 was 60.1 µM (active).
With `CCC(C)Nc1c([N+](=O)[O-])cc(C(C)(C)C)cc1[N+](=O)[O-]` (stereo not drawn) the outcome was “inactive”.
For `CNC(=O)Oc1cccc(N=CN(C)C)c1`, the AC50 was 50.5 µM (active).
In the case of `Clc1ccccc1-c1nnc(-c2ccccc2Cl)nn1`, the outcome is reported as “inactive”.
With `O=C(Nc1ccccc1)Nc1cnns1` the outcome was “inactive”.
For `OCCOc1ccccc1`, the outcome was “inactive”.
With `CCN(CC)C(=O)SCc1ccc(Cl)cc1` the AC50 was 75.9 µM (active).
In the case of `CN1CSC(=S)N(C)C1`, the AC50 is reported as 39.7 µM (active).
In the case of `CCCN(CCOc1c(Cl)cc(Cl)cc1Cl)C(=O)n1ccnc1`, the AC50 is reported as 74.9 µM (active).
With `CC(C)OC(=O)Nc1cccc(Cl)c1` the AC50 was 79.6 µM (active).
With `O=S(=O)(O)C(F)(F)C(F)(F)C(F)(F)C(F)(F)C(F)(F)C(F)(F)C(F)(F)C(F)(F)F` the AC50 was 80 µM (active) and the outcome was “inactive”.
In the case of `O=C(O)C(F)(F)C(F)(F)C(F)(F)C(F)(F)C(F)(F)C(F)(F)C(F)(F)F`, the outcome is reported as “inactive”.
In the case of `COP(=S)(OC)Oc1ccc(SC)c(C)c1`, the outcome is reported as “inactive”.
For `Cc1[nH]c(=O)n(C(C)(C)C)c(=O)c1Cl`, the outcome was “inactive”.
For `O=C1c2ccccc2C(=O)N1SC(Cl)(Cl)Cl`, the outcome was “inactive”.
For `CC(C)(C)C(O)/C(=C\c1ccc(Cl)cc1Cl)n1cncn1` (stereo not drawn), the AC50 was 81.1 µM (active).
With `COc1nn(CSP(=S)(OC)OC)c(=O)s1` the outcome was “inactive”.
For `O=S1OCC2C(CO1)C1(Cl)C(Cl)=C(Cl)C2(Cl)C1(Cl)Cl` (stereo not drawn), the AC50 was 71.8 µM (active).
In the case of `CC1(c2ccc(Oc3ccccc3)cc2)OC(=O)N(Nc2ccccc2)C1=O` (stereo not drawn), the AC50 is reported as 45.8 µM (active).
For `CC[C@H](C)[C@H]1O[C@]2(C=C[C@@H]1C)C[C@@H]1C[C@@H](C/C=C(\C)[C@@H](O[C@H]3C[C@H](OC)[C@@H](O[C@H]4C[C@H](OC)[C@@H](O)[C@H](C)O4)[C@H](C)O3)[C@@H](C)/C=C/C=C3\CO[C@@H]4[C@H](O)C(C)=C[C@@H](C(=O)O1)[C@]34O)O2` (tested in a mixture with another compound), the AC50 was 6.89 µM (active).
For `O=C(O)CCCOc1ccc(Cl)cc1Cl`, the outcome was “inactive”.
With `O=[N+]([O-])c1c(Cl)c(Cl)c(Cl)c(Cl)c1Cl` the AC50 was 72.3 µM (active).
In the case of `N#CN`, the outcome is reported as “inactive”.
With `Oc1ccc(Cl)cc1Cc1ccccc1` the AC50 was 18.3 µM (active) [middle of 9 runs].
In the case of `CC(C)(C)C(O)C(Oc1ccc(Cl)cc1)n1cncn1` (stereo not drawn), the outcome is reported as “inactive”.
